Experimental data taken from PubChem BioAssay (NCATS).
Inconclusive results are not listed. Active and inactive are the calls of the source. Unless noted, the call rests on the fitted dose curve; in most records, active means well fitted curve in either direction with a large enough effect (not every such curve was filed as active); inconclusive means small, poorly fitted or top-dose-only effect, or another doubt; inactive means flat fitted curve, though single readings scatter.

How the values were obtained:
[1] = AP1 Signaling Pathway (AID 357);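 further: ME-180 reporter cells stimulated with EGF at its EC50 level; on the % scale 0 is the no-effect control and ±100 the full control effect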
Procedure, shortened: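 A ratiometric CCF4 readout (405 nm excitation; 460 and 530 nm emission) quantified AP-1-driven beta-lactamase in ME-180 cells after 5 h with compound and EC50 EGF; AC50 values were derived for activators and inhibitors.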

[2] = target: Cytochrome P450 1A2 (Homo sapiens) (UniProt P05177); assay: p450-cyp1a2 (AID 410; calls by dose curve; further: potency means the concentration at half of the fitted maximal effect;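 on activity change, negative = inhibition: -100% = full effect of reference inhibitor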)
Cytochrome P450 1A2 (Homo sapiens), sequence (P05177 whole entry, looked up): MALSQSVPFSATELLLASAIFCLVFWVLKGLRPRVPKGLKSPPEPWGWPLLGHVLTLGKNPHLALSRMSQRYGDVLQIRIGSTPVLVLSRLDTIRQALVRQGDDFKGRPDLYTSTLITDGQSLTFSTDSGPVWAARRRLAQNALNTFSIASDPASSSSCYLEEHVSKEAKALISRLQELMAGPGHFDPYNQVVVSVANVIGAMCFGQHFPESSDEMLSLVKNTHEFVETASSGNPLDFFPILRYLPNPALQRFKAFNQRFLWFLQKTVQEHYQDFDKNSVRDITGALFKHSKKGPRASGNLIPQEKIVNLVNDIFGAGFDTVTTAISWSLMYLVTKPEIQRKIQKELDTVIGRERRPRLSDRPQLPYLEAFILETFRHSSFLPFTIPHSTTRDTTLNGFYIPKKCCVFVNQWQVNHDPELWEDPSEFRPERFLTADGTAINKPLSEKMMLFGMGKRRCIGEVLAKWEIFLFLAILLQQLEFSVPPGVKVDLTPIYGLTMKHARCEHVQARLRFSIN
Procedure, shortened: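 O-Demethylation of luciferin 6' methyl ether by human CYP1A2 is monitored as luciferase luminescence. Substrate sits at Km (100uM); enzyme is 20nM. Values are scaled to 57 uM furafylline as maximal inhibition.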

[3] = NFAT Signaling Pathway (AID 444); conditions: Jurkat NFAT-bla M1, carbachol, beta-lactamase ratio, 5 h;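 further: carbachol stimulus at about its EC50 of 1 µM final; on the % scale 0 is the no-effect control and ±100 the full control effect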
Procedure, shortened: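 Read-out: CCF4 FRET ratio (460 nm/530 nm) after 1 h RT dye loading, used for %activity and AC50 from titration series. Cells: Jurkat NFAT-β-lactamase/M1 line, treated with compound plus 1 uM carbachol for 5 h, 37 °C.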

[4] = Stat Signaling Pathway (AID 446);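 further: ME-180 cervical cancer cells given 40 pM IL-6 alongside compound; SIE-controlled beta-lactamase reporter measured as 460/530 nm FRET emission ratio; on the % scale 0 is the no-effect control and ±100 the full control effect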
Procedure, shortened: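 Compound effects on IL-6-induced STAT reporter activity were measured in ME-180 cells. After overnight culture, cells were co-treated with 40 pM IL-6 for 5 hrs before beta-lactamase substrate loading at room temperature.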

[5] = target: Glucocorticoid receptor (Homo sapiens) (UniProt P04150); assay: GR-GFP Redistribution (AID 450;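 active means compounds whose dose series gives a full or clear partial fitted curve of increased nuclear translocation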; further: potency means the concentration at half of the fitted maximal effect); conditions: U2OS GR-GFP nuclear translocation, laser cytometry, 2 h
Glucocorticoid receptor (Homo sapiens), sequence (P04150 whole entry, looked up, the tested form may be a part): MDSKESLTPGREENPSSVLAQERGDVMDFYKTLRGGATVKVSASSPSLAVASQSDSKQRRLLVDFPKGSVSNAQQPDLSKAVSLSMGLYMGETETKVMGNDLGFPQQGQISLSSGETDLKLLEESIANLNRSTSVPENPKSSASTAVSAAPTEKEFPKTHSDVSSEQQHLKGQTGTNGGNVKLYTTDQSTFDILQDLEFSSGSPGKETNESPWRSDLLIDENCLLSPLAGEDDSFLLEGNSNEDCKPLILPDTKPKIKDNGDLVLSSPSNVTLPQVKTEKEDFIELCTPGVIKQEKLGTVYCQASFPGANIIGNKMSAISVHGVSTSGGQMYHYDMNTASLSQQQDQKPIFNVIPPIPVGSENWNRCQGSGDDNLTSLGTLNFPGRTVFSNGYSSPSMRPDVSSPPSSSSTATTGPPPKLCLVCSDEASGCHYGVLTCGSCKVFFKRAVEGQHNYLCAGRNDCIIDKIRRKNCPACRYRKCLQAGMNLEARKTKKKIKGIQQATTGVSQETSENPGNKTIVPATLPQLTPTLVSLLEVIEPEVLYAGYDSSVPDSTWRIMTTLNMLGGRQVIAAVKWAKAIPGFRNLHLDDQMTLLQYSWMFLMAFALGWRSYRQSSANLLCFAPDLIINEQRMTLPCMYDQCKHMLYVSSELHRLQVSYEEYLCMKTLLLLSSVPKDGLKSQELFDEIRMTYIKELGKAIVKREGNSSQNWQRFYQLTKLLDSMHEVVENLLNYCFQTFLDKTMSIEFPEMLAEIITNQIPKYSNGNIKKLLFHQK

[6] = target: Glucocorticoid receptor (Homo sapiens) (UniProt P04150); assay: GR-EFC Redistribution (AID 451; calls by dose curve; further: potency means the concentration at half of the fitted maximal effect); conditions: CHO-K1 GR-EFC translocation, beta-gal luminescence, 2 h
Procedure, shortened: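 Translocation of GR-ED fusion to nuclear EA restores b-gal, read by luminescence after 1 h room-temperature detection. Engineered CHO-K1 biosensor cells, 1,000/well, exposed 2 h at 37 C to titrations up to 46 uM final.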

[7] = target: Mitogen-activated protein kinase 10 (Mus musculus) (UniProt Q61831); assay: JNK3 AlphaScreen Assay (AID 530);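 further: kinase came from lysate of stimulated human HepG2 cells; signal reports phosphorylation of biotinylated GST-cJun 1-79 at Ser73 with 10 µM ATP; on the % scale 0 is the no-effect control and ±100 the full control effect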
Procedure, shortened: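 qHTS titrations with 15 min compound pre-incubation before adding ATP (10 uM final). Read-out: AlphaScreen of Ser73-phosphorylated biotin-GST-cJun using HepG2 lysate JNK3 activated by IL-1β and TNFα.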

[8] = target: 3',5'-cyclic-AMP phosphodiesterase 4B (Homo sapiens) (UniProt Q07343); assay: qHTS Assay for Inhibitors of PDE-IV (AID 607; active means well fitted activation curve with a large enough effect in the main read-out, with a control signal flat, not every such curve was filed as active; further: % of control where 0% means no effect)
3',5'-cyclic-AMP phosphodiesterase 4B (Homo sapiens), sequence (Q07343 whole entry, looked up): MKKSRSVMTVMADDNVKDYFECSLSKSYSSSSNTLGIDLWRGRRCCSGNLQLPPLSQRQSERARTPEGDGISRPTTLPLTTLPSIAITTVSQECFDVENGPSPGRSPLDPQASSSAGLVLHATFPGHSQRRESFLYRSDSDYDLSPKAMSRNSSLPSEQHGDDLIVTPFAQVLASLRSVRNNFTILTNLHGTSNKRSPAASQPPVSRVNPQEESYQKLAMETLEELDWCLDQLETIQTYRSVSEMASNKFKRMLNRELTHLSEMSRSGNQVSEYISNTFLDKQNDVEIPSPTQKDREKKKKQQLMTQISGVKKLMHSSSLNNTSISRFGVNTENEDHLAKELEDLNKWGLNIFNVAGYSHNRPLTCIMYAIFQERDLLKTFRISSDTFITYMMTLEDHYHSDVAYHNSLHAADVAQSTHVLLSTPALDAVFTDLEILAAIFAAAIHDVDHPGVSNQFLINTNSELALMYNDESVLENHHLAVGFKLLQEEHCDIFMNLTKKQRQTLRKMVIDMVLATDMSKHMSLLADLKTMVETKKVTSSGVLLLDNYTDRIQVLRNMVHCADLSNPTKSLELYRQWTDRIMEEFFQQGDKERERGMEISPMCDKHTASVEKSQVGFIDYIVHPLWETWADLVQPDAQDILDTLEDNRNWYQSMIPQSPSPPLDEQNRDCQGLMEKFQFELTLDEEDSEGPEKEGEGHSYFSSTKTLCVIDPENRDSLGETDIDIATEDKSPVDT
Procedure, shortened: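 ACTOne HEK293 cells carry a modified cAMP-gated CNG channel and express endogenous PDE4; plated 1000 cells/well, compounds up to 22.9 uM final. Membrane-potential dye fluorescence (ex 535/em 590) was read; parental cells received 10 uM forskolin + 100 uM RO 20-1724.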

[9] = qHTS Assay for Lipid Storage Modulators (AID 1519; calls by dose curve); conditions: Drosophila S3 cells, BODIPY lipid droplet/cell ratio, laser cytometry, cells loaded with oleic acid
Procedure, shortened: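 Cells seeded at 5,000 per well were treated with compounds over a concentration series and loaded with oleic acid (400 uM, as added). Lipid droplet fluorescence (488 nm excitation, 500-530 nm channel) was read by laser-scanning cytometry and normalized to 20 uM Triacsin C.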

[10] = target: Ubiquitin carboxyl-terminal hydrolase 1 (Homo sapiens) (UniProt O94782); assay: Inhibitors of USP1/UAF1: Pilot qHTS (AID 504865; active means well fitted curve in the direction sought with a large enough effect; an effect the other way counts as inactive or inconclusive;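 further: rhodamine fluorescence freed from ubiquitin-rhodamine substrate followed over time; top concentration of the series differs between compounds; on the % scale 0 is the no-effect control and ±100 the full control effect; nearly all actives have a fitted effect of over 35% in size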)
Ubiquitin carboxyl-terminal hydrolase 1 (Homo sapiens), sequence (O94782 whole entry, looked up): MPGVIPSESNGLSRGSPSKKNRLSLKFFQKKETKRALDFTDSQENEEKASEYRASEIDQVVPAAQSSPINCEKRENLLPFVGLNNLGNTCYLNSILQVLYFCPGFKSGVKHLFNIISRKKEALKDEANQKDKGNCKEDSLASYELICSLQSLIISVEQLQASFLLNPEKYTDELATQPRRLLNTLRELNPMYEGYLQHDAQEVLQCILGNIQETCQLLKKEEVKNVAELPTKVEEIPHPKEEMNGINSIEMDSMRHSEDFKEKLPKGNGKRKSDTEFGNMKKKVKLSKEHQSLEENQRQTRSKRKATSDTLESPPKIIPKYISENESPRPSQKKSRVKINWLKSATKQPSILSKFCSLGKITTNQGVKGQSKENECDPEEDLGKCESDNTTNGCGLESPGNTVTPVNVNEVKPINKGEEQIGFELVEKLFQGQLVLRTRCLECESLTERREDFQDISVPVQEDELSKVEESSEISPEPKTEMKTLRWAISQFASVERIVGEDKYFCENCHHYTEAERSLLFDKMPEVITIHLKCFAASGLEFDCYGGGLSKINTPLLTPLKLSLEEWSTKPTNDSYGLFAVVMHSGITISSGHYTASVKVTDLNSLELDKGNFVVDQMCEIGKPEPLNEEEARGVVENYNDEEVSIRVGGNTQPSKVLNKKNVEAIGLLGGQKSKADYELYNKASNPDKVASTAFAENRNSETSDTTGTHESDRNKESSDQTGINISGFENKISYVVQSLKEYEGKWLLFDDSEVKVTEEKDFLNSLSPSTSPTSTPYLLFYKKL
Procedure, shortened: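 1nM USP1/UAF1 + cpd, 15 min RT; start w/ Ub-Rho 150nM final; kinetic FL 480/540 nm, 6 reads q60 s. Buffer 50mM HEPES pH 7.8, 0.5mM EDTA, 1mM TCEP, 0.01% Tween-20, 0.1 mg/ml BSA.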

[11] = target: Lysosomal acid glucosylceramidase (Homo sapiens) (UniProt P04062); assay: Glucocerebrosidase-p2 (AID 348; in the data active means potency below about 10 µM; further: potency means the concentration at half of the fitted maximal effect); conditions: purified GBA, blue fluorogenic substrate, 40 min
Lysosomal acid glucosylceramidase (Homo sapiens), sequence (P04062 whole entry, looked up): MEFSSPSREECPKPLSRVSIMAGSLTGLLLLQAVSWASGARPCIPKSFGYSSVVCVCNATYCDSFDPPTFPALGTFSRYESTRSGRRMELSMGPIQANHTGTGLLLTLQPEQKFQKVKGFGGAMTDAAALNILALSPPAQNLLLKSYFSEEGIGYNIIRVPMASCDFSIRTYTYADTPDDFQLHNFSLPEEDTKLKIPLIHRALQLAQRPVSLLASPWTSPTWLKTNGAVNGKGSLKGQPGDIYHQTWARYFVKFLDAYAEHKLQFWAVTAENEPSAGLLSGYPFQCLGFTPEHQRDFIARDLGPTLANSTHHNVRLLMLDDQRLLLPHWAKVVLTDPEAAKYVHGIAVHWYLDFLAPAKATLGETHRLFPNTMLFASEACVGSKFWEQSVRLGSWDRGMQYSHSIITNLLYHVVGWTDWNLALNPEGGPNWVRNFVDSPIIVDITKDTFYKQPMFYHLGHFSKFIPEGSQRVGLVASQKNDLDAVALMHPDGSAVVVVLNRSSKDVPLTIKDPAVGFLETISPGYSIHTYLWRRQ
Procedure, shortened: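 Normal human glucocerebrosidase (0.2 nM) with blue fluorogenic substrate (80 uM final) in citrate/phosphate pH 5.9 with 10mM sodium taurocholate, 0.01% tween-20; 40 min RT, NaOH/glycine stop; fluorescence Ex 365/Em 440; AC50 from a titration from 0.6 nM upwards.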

[12] = target: Cytochrome P450 3A4 (Homo sapiens) (UniProt P08684); assay: qHTS Assay for Activators of Cytochrome P450 3A4 (AID 885; active means well fitted curve in the direction sought with a large enough effect; an effect the other way counts as inactive or inconclusive; further: nearly all actives have a fitted effect of over 65% in size)
Cytochrome P450 3A4 (Homo sapiens), sequence (P08684 whole entry, looked up): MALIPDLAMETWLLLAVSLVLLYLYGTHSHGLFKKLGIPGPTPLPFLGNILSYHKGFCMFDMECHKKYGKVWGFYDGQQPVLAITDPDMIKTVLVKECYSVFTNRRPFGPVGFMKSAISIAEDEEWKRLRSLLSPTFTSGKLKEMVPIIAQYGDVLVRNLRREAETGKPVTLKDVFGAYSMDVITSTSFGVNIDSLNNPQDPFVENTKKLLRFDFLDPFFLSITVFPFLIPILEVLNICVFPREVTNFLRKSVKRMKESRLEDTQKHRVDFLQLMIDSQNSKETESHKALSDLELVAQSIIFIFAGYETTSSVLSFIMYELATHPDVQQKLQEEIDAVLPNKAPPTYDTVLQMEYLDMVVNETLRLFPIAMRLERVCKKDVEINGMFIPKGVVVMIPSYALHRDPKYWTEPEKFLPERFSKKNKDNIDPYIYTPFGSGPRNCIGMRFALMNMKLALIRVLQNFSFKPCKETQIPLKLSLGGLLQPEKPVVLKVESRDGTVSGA
Procedure, shortened: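 CYP3A4 activity: Luciferin-PPXE O-dealkylation, 25uM substrate, 200mM KPO4, RT throughout. Read-out is luciferase luminescence; higher values reflect activation.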

[13] = target: ATP-dependent 6-phosphofructokinase (Trypanosoma brucei brucei) (UniProt O15648); assay: qHTS Assay to Find Inhibitors of T. brucei phosphofructokinase: hit validation (AID 492961; active means well fitted curve in the direction sought with a large enough effect; an effect the other way counts as inactive or inconclusive)
ATP-dependent 6-phosphofructokinase (Trypanosoma brucei brucei), sequence (O15648 whole entry, looked up): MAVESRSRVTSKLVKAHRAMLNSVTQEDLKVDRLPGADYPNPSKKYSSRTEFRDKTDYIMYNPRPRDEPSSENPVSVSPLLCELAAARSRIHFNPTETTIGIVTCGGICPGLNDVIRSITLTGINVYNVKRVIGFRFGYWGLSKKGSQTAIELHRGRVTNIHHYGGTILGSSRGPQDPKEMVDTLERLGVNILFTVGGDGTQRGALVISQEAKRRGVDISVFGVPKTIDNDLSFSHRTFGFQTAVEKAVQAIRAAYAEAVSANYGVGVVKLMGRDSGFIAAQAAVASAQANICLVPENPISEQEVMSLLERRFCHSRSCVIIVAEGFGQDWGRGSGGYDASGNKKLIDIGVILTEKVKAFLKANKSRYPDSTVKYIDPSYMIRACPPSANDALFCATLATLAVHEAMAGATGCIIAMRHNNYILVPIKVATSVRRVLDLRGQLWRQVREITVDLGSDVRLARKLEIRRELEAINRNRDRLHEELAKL
Procedure, shortened: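 In this biochemical qHTS validation, titrated compounds were tested against 1.25 nM PFK with 0.1 mM ATP and 0.5 mM F6P. Percent activity came from controls lacking or containing enzyme.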

[14] = target: Luciferin 4-monooxygenase (Photinus pyralis) (UniProt P08659); assay: Biochemical firefly luciferase enzyme assay for NPC (AID 624030; active means well fitted curve in the direction sought with a large enough effect; an effect the other way counts as inactive or inconclusive;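 further: purified P. pyralis luciferase at 10 nM with luciferin and ATP substrate; 0% = DMSO and -100% = full luciferase inhibition by PTC124 control; nearly all actives have a fitted effect of over 70% in size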)
Luciferin 4-monooxygenase (Photinus pyralis), sequence (P08659 whole entry, looked up): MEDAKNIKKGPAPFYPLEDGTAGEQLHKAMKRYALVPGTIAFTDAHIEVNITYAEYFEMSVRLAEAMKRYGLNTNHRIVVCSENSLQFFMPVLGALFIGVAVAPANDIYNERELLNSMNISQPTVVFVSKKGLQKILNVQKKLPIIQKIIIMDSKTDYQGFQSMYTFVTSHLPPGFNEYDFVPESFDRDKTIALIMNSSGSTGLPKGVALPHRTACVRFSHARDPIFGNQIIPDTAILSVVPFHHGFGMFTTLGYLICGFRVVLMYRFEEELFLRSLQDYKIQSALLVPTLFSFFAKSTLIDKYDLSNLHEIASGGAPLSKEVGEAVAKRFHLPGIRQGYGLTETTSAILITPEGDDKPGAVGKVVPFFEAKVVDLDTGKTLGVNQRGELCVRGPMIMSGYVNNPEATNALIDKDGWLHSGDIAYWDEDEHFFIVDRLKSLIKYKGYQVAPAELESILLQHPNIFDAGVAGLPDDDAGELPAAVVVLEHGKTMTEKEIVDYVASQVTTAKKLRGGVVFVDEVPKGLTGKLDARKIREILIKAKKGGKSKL
Procedure, shortened: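 Direct inhibition of firefly luciferase enzyme (10 nM final, 50 mM Tris Acetate) assessed by luminescence within 5 minutes. Percent activity scaled between DMSO and PTC124 positive control, with concentration-effect curves classified by fit quality and response.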

[15] = S16 Schwann cell PMP22 intronic element firefly luciferase assay (AID 624032; active means well fitted curve in the direction sought with a large enough effect; an effect the other way counts as inactive or inconclusive;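 further: plate controls were DMSO for no effect and PTC124 positive control mean for full effect; nearly all actives have a fitted effect of over 30% in size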)
Procedure, shortened: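 Luciferase reporter of PMP22 intronic-element expression in stably transfected S16 rat Schwann cells, read by ONE-Glo luminescence after 24 h compound exposure at 37 C. Activity scaled between DMSO (0%) and positive-control PTC124; concentration-effect curves quality-classified.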

[16] = qHTS profiling for inhibitors of Plasmodium falciparum proliferation (AID 504749; active means well fitted curve in the direction sought with a large enough effect; an effect the other way counts as inactive or inconclusive;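 further: 0% = DMSO vehicle and full inhibition = artemisinin control; nearly all actives have a fitted effect of over 60% in size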); conditions: P. falciparum in erythrocytes, SYBR Green DNA, 72 h, at 12.8 µM (top of the series)
Procedure, shortened: (§1)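 SYBR Green fluorescence of parasite DNA, read after lysis and overnight dark incubation, measured growth over 72 h in erythrocyte culture at 0.3% parasitemia and 2.5% hematocrit. Data normalised to DMSO and 0.29 uM artemisinin, with plate-drift correction.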

[17] = system: C2A; assay: as above; conditions: P. falciparum in erythrocytes, SYBR Green DNA, 72 h; series mostly up to 28.7 µM
Procedure, shortened: as §1

[18] = system: CP192; assay: as above; conditions: P. falciparum in erythrocytes, SYBR Green DNA, 72 h; series mostly up to 28.7 µM
Procedure, shortened: as §1

[19] = system: CP262; assay: as above; conditions: P. falciparum in erythrocytes, SYBR Green DNA, 72 h; series mostly up to 28.7 µM
Procedure, shortened: as §1

[20] = system: FAB9; assay: as above; conditions: P. falciparum in erythrocytes, SYBR Green DNA, 72 h; series mostly up to 28.7 µM
Procedure, shortened: as §1

[21] = measured here: cell count channel max response
[22] = measured here: lipid channel max response

COc1cc2c3cc1Oc1cc(ccc1O)C[C@@H]1c4c(cc(OC)c(O)c4Oc4cccc(c4)C[C@H]3N(C)CC2)CC[N+]1(C)C
13.7%: max response [9, 22]
15.7%: max response [9, 21]
inactive: outcome [1] | Potency [2] | activity change, negative = inhibition ([3]; at 17.2 µM (top of the series)) -7.53% | outcome [4] | Potency [5] > 20.6 µM | Potency [6] > 20.6 µM | outcome [7] | Potency [8] | activity change, negative = inhibition ([9]; at 25.7 µM (top of the series)) 0.776% | Potency [10]

N#Cc1ccc(CN2CC[C@@]3(CCCN(C(=O)Oc4ccccc4)C3)C2)cc1
28.4%: max response [9, 22]
active: Potency [2] 12.6 µM
inactive: Potency [11] > 11.4 µM | outcome [1] | activity change, negative = inhibition ([3]; at 7.69 µM (top of the series)) -16.4% | outcome [4] | Potency [6] > 46 µM | outcome [7] | Potency [8] | Potency [12] | activity change, negative = inhibition ([9]; at 57.5 µM (top of the series)) 4.98%
20.4%: max response [9, 21]

COc1ccc(NC(=O)N2CCC3(CC2)CCN(C(=O)Oc2ccccc2)CC3)cc1
-21.9%: max response [9, 22]
-23.2%: max response [9, 21]
inactive: Potency [11] > 11.4 µM | outcome [1] | activity change, negative = inhibition ([3]; at 7.69 µM (top of the series)) 5.41% | outcome [4] | Potency [6] > 46 µM | outcome [7] | Potency [8] | activity change, negative = inhibition ([9]; at 57.5 µM (top of the series)) -1.68%

C[C@H]1CN(C2CCC(C#N)(c3ccc(F)cc3)CC2)CC[C@@]1(C(=O)O)c1ccccc1 (stereo partly drawn)
-19.6%: max response [9, 21]
inactive: outcome [1] | Potency [2] | activity change, negative = inhibition ([3]; at 17.2 µM (top of the series)) -14% | outcome [4] | Potency [5] > 20.6 µM | Potency [6] > 20.6 µM | outcome [7] | Potency [8] | activity change, negative = inhibition ([9]; at 25.7 µM (top of the series)) -3.1% | Potency [13] | Potency [14] | Potency [15] | activity, negative = inhibition ([16]; parasite line A) 1.54% | activity, negative = inhibition ([16]; parasite line B) 12.6% | Potency [17] | Potency [18] | Potency [19] | Potency [20]
-20.8%: max response [9, 22]

c1ccc(N2CC[C@@]3(CCCNC3)C2)nc1
16.2%: max response [9, 22]
inactive: Potency [11] > 11.4 µM | outcome [1] | Potency [2] | outcome [4] | Potency [6] > 46 µM | outcome [7] | Potency [8] | Potency [12] | activity change, negative = inhibition ([9]; at 57.5 µM (top of the series)) 2.13%
12.4%: max response [9, 21]

Clc1ccc(CS[C@@H](Cn2ccnc2)c2ccc(Cl)cc2Cl)cc1
-14.6%: max response [9, 21]
-18.3%: max response [9, 22]
inactive: outcome [1] | activity change, negative = inhibition ([9]; at 25.7 µM (top of the series)) -2.77%

CC(C)NC(=O)N1CC[C@@]2(CCCNC2)C1
13.7%: max response [9, 21]
inactive: Potency [11] > 11.4 µM | outcome [1] | Potency [2] | outcome [4] | Potency [6] > 46 µM | outcome [7] | activity change, negative = inhibition ([9]; at 57.5 µM (top of the series)) 0.953%
18.1%: max response [9, 22]
